The text below walks through data of PubChem BioAssay AID720690 (Broad Institute, 2013).

Entries with a potency or affinity are not part of this list. Activity calls are given as the source filed them.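 How the source made its calls: active means every repeat run showing a signal drop whose fitted half-maximal concentration is at most twice the top tested concentration; inconclusive means repeat runs disagree, or flat partial drop, or poor fit; inactive means the rest.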

This assay is described as follows: general mammalian cell viability loss – activator set, cherry-pick, cytotoxicity control for miR-122 modulator project, dose response (AID 720690). To be noted: HEK293T viability, CellTiter-Glo luminescence, 48 h; series mostly up to 26 µM.
For `CC(C)NC(=O)N1C[C@@H]2[C@H](c3ccccc31)[C@H](CO)N2Cc1ccccc1`, the compound was called inactive. The value for `CCNC(=O)Nc1ccc2c(c1)C(=O)N(C)[C@H]1CC[C@@H](CC(=O)NCCOC)O[C@@H]1CO2` was “inactive”; that for `CN1C(=O)c2cc(NC(=O)Nc3ccc(Cl)cc3)ccc2OC[C@@H]2O[C@@H](CC(=O)NCCN3CCCCC3)CC[C@H]21` was “inactive”.

As to `Nc1ccc(Oc2ccc(Br)cc2)cc1`, the call was inactive. For `COc1ccc(C#Cc2ccc3c(c2)O[C@@H](CN(C)C(=O)CN2CCOCC2)[C@@H](C)CN([C@H](C)CO)S3(=O)=O)cc1`, the compound was classed as inactive. In the case of `CN1C(=O)c2cc(NC(=O)c3cccc(F)c3)ccc2OC[C@@H]2O[C@@H](CC(=O)O)CC[C@@H]21`, the outcome was inactive. The value for `COc1cccc(CNC(=O)C[C@@H]2CC[C@H]3[C@H](COc4ccc(NC(C)=O)cc4C(=O)N3C)O2)c1` was “inactive”; that for `CC(=O)N1[C@H](CN(C)S(=O)(=O)c2ccccc2)[C@H](c2ccccc2)[C@@H]1CO` was “inactive”; that for `COCC(=O)Nc1ccc2c(c1)C(=O)N(C)[C@@H]1CC[C@H](CC(=O)Nc3cn(C)nc3C)O[C@H]1CO2` was “inactive”. The value for `Cc1onc(-c2ccccc2)c1C(=O)NCc1ccccn1` was “inactive”; that for `CCCNC(=O)Nc1ccc2c(c1)C(=O)N(C)[C@@H]1CC[C@H](CC(=O)O)O[C@H]1CO2` was “inactive”. The value for `O=C(CN1CCN(c2nc(-c3ccccc3)cs2)CC1)Nc1ccc2c(c1)OCO2` was “inactive”. For `CN1C(=O)c2cc(NC(=O)c3ccccc3F)ccc2OC[C@H]2O[C@@H](CC(=O)NCc3ccc4c(c3)OCO4)CC[C@@H]21`, the call was inactive.
